Experimental data reported in PubChem BioAssay AID1851 (National Center for Advancing Translational Sciences (NCATS), 2009).
The whole screen tested about 16,000 compounds, of which about 5,100 (32%) were called active. Roughly 25% stayed inconclusive and do not appear here. Calls come from the whole dose curve; as a rule, active = well fitted curve in the direction sought with a large enough effect; inconclusive = small, poorly fitted or top-dose-only effect, or effect the other way; inactive = no such curve, though single readings can be large or run the other way. This is one part of the list.

biological target: Cytochrome P450 3A4 (Homo sapiens) (UniProt P08684); test: Cytochrome panel assay with activity outcomes; details: recombinant CYP, pro-luciferin dealkylation, luminescence, p450-cyp3a4; series mostly up to 57.1 µM; activity, negative = inhibition: at the top concentration
% is set by controls: 0 for no effect and ±100 for the full control effect.

Chain of Cytochrome P450 3A4 (Homo sapiens) (P08684 whole entry, looked up): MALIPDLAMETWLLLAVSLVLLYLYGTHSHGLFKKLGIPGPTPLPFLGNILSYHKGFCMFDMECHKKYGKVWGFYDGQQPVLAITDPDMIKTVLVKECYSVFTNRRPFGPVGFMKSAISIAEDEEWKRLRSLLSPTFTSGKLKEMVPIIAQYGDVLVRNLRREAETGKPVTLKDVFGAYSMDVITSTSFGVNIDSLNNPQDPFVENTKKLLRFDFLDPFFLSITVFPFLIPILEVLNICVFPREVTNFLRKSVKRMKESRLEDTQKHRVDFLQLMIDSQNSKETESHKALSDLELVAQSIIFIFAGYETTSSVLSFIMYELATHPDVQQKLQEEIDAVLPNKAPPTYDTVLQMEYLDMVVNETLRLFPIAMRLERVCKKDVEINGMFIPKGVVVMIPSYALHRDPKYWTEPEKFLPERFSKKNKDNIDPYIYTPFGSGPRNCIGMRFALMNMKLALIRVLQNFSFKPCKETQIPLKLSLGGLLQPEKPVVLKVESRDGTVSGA

activity, negative = inhibition, inactive:
O=C(Cn1cnc([N+](=O)[O-])c1)NCc1ccc(F)cc1 7.55%
CCC(=O)Nc1cccc(C(=O)/C=C/c2ccccc2)c1 -23.2% [at 11.4 µM]
Cc1cc(Oc2ccccc2)nc(-c2ccccc2)n1 12.9%
COc1ccc(Cl)cc1NC(=O)NCCCl -28.3%
CC1CCN(CCc2nc3cc(NC(=O)NC4CCCCC4)ccc3n2C)CC1 -7.07%
CCc1ccc(NC(=S)N2CCN(c3cccc(C(F)(F)F)c3)CC2)cc1 -10.7%
N#Cc1cccc(-c2nc3cnc(Nc4ccccc4)nc3n(C[C@H]3CCCO3)c2=O)c1 -14.4%
CCN(CC)c1ccc(N2C(=O)/C(=C\c3cccnc3)SC2=S)cc1 -14.7% [at 2.29 µM]
COc1ccc(C(=O)NC(=S)NC(C)C)cc1Br -28.4%
COC(=O)CSc1cc(C(F)(F)F)nc(-c2ccccn2)n1 18.3%
O=C(NC1CCCCC1)c1ccc(COCC(F)(F)F)o1 -17%
C[C@H](CCC(=O)NCC(=O)O)[C@H]1CC[C@H]2[C@H]3[C@@H](C[C@@H](O)[C@]12C)[C@]1(C)CC[C@H](O)C[C@@H]1C[C@@H]3O 0.455% [at 25.6 µM]
C[C@@]1(C(NC(=O)c2ccc(-c3ccccc3)cc2)c2ccc(Cl)cc2)C[C@H]1C1CCCCC1 (some centres undefined) -13.8%
CCSc1nnc(-c2ccc(Cl)cc2)c2ccccc12 15.9% [at 2.29 µM]
Nc1nc(Cl)nc2c1ncn2[C@@H]1O[C@@H](COP(=O)(O)OP(=O)(O)OP(=O)(O)O)[C@@H](O)[C@H]1O 5.19%
COc1ccc(OC)c2[nH]c(=O)c(CCNC(=O)c3ccc(S(=O)(=O)N(C)C)cc3)cc12 -9.76%
c1ccc2c(CC3NCCN3)cccc2c1 -5.75% [at 11.4 µM]
CCN(c1nc(N)c(C(=O)N=C(N)N)nc1Cl)C(C)C -18.6%
COc1ccc(-c2nc3cnc(N4CCOCC4)nc3n(CCC#N)c2=O)cc1 5.32%
Cc1n[nH]c(=O)n1-c1cccc(C(F)(F)F)c1 5.28%
Cc1noc(C)c1C(=O)N1CCC2(CC1)CN(c1ccccc1)C2 25%
O=C(NCCN1CCOCC1)c1ccc2ccccc2c1 -4.73%
CCC(=O)NC(=S)Nc1ccc(S(=O)(=O)NC(C)=O)cc1 18.1% [at 2.29 µM]
CCOC(=O)N1CCN(S(=O)(=O)Cc2ccccc2)CC1 -5.12%
CC1(C)OC(=O)N(Cc2ccco2)C1(C)O (centres undefined) -11.6%
Cc1ccc(NC(=O)Cn2nc([N+](=O)[O-])c(Br)c2C)cc1C -24.1% [at 2.29 µM]

AC50, active:
CN(C)c1ccc(-c2cncnc2Nc2ccccc2)cc1 0.631 µM
COc1cccc(-c2cncnc2NCc2ccccc2OC)c1 0.501 µM
C/C(=N/NS(=O)(=O)c1ccc(C)cc1)c1cccc(NC(=O)c2cccc(Cl)c2)c1 1.41 µM
Nc1ccccc1Oc1ncc(C(F)(F)F)cc1Cl 14.1 µM
O=S(=O)(c1ccccc1)N1CCC2(CCCN(c3ncccn3)C2)CC1 12.6 µM
CC1(C)CC(=O)C2=C(C1)Nc1cc3c(cc1C2c1ccc(F)cc1)OCO3 (centres undefined) 1 µM
COc1ccc2nc(C)cc(SCC(=O)NNC(=O)COc3ccc(C)cc3)c2c1 2.24 µM
CCc1c2c(nc3cccc(C(C)C)c13)-c1cccc(=O)n1C2 15.8 µM
COC(=O)c1c(NC(C)=O)sc(Cc2ccccc2)c1C 14.1 µM
COc1cc(CNn2nnnc2N)ccc1OCc1c(Cl)cccc1Cl 0.562 µM
O=C(CCn1nc(-c2ccc(Cl)cc2)c2ccccc2c1=O)NCCN1CCOCC1 7.08 µM
N#CCCn1c(=O)c(CCc2ccccc2)nc2cnc(Oc3ccccc3)nc21 2.51 µM
Cc1ccc2nc(N3CCN(S(=O)(=O)c4ccc5c(c4)OCCO5)CC3)c(C#N)cc2c1 6.31 µM
Cc1ccc(C(=O)C(OC(=O)CCC(=O)Nc2cccc(C)c2)c2ccccc2)cc1 (centres undefined) 25.1 µM
Cc1ccccc1C(=O)Nc1cccc(NC(=S)NC(=O)c2cccs2)c1 3.55 µM
CCCNc1c(F)c(F)c2c(C)c3ccccc3nc2c1F 6.31 µM
COc1ccccc1CNC(=O)c1cc2c(C)nn(Cc3ccc(F)cc3)c2s1 2.82 µM
COCCn1c(=O)c(-c2cccs2)nc2cnc(Oc3ccccc3)nc21 20 µM
S=C(S)NCCCn1ccnc1 1.58 µM
Cc1ccccc1-c1cc(NCc2cccnc2)ncn1 10 µM
COc1cccc(NC(=O)c2oc3ccccc3c2NC(C)=O)c1 11.2 µM
c1ccc(Nc2nc(-c3cccnc3)nc3ccccc23)cc1 12.6 µM
COc1ccc(N2C(=O)CCC(C(=O)Nc3ccccn3)C2c2ccc(OC)c(OC)c2)cc1 (centres undefined) 20 µM
